What all share (test): log2 ratio of Biotin-Ahx-Ub-VS probe labelling (fragment/DMSO); higher = less target engagement (more negative = stronger competition), active = hit call of the paper (q ≤ 0.05, log2 ratio ≤ -1)
Holding throughout (conditions): compound concentration: 200 uM; treatment time: 3 h

The target of one assay is USP34 (UniProt Q70CQ2). The method, boiled down:
(§1)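 HEK293T lysate in Tris/CHAPS/IGEPAL buffer with protease inhibitors (495 µg per sample) was given fragment at 200 µM or vehicle for 3 h, in triplicate. It then received Biotin-Ahx-Ub-VS at 0.5 µM final for 1 h. Labelled DUBs were NeutrAvidin-enriched, digested with LysC and trypsin, and run by diaPASEF LC-MS/MS. Values are average log2 fragment/vehicle ratios by unpaired t-test on global-median-normalised Spectronaut quantities of proteins with ≥2 unique peptides.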

Another assay addresses T1, USP36 (UniProt Q9P275).
T1 sequence (whole entry): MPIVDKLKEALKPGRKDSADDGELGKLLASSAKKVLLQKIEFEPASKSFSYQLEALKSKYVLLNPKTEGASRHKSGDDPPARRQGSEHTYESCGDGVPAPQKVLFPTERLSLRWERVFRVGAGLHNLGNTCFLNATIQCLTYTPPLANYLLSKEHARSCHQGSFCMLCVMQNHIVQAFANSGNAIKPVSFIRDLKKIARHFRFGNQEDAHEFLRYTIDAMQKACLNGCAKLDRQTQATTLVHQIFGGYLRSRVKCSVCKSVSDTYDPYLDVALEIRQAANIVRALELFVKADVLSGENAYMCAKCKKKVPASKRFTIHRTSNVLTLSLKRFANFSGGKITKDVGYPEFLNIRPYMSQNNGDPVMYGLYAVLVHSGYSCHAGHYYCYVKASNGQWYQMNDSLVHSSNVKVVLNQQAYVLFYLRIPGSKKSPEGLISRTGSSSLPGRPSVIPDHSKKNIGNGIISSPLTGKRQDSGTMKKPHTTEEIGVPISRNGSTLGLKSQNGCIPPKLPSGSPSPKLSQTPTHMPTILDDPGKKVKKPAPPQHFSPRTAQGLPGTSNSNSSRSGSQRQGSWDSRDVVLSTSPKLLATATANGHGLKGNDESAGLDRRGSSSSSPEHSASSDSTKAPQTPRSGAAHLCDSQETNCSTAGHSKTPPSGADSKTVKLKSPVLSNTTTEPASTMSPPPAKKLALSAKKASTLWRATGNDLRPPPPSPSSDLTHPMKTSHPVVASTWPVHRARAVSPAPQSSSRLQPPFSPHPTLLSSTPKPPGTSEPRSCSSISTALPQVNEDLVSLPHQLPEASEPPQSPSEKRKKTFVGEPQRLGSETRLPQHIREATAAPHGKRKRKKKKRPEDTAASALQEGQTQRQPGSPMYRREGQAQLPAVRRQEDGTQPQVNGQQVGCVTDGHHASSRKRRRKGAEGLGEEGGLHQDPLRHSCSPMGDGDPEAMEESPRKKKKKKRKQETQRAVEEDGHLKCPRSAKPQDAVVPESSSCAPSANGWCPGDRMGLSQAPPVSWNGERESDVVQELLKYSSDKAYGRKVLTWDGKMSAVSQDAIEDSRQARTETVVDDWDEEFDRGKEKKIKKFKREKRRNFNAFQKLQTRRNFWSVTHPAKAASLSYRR
In outline:
as §1

The next assay has as its target T2, USP38 (UniProt Q8NB14).
T2 sequence (whole entry): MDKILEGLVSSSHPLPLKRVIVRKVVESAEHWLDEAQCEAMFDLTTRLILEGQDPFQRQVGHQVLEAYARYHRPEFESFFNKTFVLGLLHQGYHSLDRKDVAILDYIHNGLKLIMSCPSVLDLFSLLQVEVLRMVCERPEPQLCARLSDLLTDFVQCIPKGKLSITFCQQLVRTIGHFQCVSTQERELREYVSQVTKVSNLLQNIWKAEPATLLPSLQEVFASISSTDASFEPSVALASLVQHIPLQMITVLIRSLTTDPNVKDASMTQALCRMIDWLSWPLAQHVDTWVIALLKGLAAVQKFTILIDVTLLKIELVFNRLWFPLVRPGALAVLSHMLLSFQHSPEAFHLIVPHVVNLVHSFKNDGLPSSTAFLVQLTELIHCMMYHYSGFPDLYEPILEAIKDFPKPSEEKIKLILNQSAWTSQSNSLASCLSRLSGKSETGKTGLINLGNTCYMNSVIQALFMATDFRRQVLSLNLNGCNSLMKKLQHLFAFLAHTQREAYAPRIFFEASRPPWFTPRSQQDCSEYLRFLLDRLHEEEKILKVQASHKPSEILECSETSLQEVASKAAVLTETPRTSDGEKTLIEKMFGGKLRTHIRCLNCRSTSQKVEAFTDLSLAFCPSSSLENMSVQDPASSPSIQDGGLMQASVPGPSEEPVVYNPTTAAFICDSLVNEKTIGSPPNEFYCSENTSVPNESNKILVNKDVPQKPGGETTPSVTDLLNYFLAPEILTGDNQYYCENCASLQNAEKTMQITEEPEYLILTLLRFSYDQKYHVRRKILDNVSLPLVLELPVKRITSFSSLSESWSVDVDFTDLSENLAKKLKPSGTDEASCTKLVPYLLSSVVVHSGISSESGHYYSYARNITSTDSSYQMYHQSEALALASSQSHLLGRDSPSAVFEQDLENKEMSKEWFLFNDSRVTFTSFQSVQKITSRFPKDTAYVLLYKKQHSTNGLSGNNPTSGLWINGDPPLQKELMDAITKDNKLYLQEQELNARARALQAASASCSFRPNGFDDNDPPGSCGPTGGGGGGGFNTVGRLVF
In outline:
as §1

Another assay has as its target T3, USP39 (UniProt Q53GS9).
T3 sequence (whole entry): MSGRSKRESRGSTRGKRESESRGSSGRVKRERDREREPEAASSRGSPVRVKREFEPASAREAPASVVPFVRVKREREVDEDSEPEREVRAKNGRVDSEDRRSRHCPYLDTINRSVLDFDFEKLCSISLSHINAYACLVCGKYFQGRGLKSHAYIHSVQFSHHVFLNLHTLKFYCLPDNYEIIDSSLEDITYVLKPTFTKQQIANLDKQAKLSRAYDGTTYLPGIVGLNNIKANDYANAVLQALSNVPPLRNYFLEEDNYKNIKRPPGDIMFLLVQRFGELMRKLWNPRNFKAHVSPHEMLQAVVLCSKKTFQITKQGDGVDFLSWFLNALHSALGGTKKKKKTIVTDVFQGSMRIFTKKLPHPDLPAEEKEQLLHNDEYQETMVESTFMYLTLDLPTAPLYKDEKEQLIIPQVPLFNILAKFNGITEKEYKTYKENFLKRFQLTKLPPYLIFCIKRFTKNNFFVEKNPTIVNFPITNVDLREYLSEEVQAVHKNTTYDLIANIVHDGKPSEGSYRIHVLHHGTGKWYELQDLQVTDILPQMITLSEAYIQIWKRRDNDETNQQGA
In outline: as §1

The target in a further assay is T4, USP4 (UniProt Q13107).
T4 sequence (whole entry): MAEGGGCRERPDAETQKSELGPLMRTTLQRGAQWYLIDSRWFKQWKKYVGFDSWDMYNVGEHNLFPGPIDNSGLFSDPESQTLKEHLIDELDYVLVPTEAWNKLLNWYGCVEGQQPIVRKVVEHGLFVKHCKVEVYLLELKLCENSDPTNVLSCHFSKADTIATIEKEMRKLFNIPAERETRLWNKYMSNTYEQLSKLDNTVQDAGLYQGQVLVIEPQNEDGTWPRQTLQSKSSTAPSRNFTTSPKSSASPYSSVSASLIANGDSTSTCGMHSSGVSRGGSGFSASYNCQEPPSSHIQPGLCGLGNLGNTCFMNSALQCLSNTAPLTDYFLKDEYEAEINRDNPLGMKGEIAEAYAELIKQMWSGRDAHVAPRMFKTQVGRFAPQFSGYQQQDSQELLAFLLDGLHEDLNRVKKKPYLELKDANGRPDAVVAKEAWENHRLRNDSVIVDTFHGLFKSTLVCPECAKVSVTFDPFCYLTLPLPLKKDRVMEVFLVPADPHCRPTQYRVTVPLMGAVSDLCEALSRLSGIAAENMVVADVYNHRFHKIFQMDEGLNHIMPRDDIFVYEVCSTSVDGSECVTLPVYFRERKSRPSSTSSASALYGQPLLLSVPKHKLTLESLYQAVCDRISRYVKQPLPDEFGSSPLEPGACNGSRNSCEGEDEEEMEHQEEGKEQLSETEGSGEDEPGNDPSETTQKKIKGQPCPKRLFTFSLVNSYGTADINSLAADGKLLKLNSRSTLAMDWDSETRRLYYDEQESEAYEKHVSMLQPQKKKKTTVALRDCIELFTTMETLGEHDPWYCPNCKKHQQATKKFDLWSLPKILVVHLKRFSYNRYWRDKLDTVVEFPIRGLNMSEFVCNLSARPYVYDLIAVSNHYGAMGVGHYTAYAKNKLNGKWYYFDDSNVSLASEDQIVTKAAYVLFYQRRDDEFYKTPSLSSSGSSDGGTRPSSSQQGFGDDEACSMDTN
The method, boiled down: as §1

The record followed here is the supplement of paper PMC11732987, “Enantioselective OTUD7B fragment discovery through chemoproteomics screening and high-throughput optimisation” (Communications Chemistry, 2025).

A number with no mark means an inactive call.

Sequence of USP34 (Q70CQ2 whole entry, the tested form may be a part): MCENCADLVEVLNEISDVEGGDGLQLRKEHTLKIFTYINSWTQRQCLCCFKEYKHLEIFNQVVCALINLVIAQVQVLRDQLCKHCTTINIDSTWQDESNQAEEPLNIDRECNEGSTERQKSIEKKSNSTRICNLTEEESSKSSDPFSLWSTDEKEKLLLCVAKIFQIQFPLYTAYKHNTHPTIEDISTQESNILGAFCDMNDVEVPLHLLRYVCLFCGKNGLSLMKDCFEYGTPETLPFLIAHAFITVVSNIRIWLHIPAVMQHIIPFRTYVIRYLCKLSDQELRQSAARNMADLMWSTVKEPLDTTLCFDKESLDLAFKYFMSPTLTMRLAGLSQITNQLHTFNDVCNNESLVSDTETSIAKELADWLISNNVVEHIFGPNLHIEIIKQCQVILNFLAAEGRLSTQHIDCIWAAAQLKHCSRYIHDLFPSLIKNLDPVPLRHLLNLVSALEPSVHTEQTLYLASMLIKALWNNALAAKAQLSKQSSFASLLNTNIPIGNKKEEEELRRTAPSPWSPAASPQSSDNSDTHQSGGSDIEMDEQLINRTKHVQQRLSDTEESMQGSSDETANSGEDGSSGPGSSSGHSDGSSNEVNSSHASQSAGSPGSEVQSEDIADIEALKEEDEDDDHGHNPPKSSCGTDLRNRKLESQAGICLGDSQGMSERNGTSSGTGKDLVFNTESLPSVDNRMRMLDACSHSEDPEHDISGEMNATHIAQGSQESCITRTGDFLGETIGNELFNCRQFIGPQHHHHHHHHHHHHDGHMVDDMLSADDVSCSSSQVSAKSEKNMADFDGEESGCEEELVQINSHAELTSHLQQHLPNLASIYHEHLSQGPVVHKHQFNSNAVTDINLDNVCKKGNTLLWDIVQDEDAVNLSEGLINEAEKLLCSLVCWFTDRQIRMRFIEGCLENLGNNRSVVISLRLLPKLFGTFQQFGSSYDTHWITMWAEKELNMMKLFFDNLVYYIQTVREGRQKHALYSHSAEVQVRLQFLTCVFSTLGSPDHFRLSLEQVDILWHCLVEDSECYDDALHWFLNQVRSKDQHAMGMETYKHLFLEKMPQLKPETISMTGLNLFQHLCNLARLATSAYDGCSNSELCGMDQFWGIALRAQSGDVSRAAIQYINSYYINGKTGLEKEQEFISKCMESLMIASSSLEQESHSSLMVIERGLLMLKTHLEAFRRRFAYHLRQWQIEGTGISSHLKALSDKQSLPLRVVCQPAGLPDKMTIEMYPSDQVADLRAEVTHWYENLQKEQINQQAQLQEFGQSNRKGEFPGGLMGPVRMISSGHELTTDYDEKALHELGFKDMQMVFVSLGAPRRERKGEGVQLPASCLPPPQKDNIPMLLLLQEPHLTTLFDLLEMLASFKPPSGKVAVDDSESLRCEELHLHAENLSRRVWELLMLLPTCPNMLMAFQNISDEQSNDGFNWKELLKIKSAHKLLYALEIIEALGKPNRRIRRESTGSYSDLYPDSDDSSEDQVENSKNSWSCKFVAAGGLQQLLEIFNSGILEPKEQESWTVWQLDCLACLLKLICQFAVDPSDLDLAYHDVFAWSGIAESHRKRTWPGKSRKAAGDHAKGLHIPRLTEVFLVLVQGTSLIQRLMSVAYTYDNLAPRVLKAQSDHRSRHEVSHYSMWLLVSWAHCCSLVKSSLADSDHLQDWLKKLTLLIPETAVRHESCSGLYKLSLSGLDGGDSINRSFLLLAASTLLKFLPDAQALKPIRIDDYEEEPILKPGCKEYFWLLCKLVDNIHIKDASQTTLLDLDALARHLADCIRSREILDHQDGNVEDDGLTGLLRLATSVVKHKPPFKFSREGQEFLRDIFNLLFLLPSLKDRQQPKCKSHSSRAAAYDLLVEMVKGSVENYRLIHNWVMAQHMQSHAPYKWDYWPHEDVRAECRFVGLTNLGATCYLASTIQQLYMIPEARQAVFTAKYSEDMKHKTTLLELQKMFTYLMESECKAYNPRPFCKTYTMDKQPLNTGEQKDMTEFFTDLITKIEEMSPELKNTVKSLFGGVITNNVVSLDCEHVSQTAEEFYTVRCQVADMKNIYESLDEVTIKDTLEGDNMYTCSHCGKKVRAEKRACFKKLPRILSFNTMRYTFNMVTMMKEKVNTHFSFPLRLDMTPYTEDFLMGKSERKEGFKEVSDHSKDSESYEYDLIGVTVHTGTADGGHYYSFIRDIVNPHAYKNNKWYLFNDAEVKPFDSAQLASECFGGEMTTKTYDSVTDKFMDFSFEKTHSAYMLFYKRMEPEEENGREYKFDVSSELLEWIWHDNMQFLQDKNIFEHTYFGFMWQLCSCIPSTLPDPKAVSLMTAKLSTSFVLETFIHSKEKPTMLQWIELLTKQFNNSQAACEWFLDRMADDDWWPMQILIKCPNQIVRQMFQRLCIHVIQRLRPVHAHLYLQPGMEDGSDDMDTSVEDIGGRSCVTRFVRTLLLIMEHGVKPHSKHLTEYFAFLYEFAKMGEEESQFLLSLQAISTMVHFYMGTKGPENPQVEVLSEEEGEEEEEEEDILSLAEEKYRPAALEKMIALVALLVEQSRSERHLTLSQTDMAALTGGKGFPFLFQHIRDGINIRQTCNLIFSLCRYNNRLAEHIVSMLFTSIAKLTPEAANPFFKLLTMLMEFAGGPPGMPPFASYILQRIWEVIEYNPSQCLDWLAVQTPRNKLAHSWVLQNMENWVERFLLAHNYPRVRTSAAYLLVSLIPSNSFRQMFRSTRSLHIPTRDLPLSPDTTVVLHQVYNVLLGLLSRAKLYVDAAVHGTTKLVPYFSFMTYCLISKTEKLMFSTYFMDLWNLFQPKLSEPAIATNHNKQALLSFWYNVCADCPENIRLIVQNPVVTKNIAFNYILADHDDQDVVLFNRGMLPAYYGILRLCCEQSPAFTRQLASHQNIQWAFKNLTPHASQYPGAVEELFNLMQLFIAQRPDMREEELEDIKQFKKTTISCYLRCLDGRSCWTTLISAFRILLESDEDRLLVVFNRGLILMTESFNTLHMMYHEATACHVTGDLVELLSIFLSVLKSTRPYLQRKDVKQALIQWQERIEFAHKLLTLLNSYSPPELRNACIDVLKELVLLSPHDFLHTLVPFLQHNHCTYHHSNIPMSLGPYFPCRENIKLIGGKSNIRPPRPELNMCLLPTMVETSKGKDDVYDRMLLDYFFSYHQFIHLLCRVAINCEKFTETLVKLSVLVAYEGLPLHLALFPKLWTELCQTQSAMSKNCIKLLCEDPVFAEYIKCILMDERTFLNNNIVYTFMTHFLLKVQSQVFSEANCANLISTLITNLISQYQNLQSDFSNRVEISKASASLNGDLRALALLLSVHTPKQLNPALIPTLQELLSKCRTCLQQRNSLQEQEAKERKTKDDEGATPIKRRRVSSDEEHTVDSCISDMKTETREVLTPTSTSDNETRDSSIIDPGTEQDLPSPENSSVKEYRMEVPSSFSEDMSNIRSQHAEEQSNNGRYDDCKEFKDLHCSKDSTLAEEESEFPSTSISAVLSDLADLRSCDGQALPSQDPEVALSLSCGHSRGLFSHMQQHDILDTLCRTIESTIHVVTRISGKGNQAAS

As to `O=C(CCl)N1CCN(C(=O)N2CCCCC2)CC1`, the “log2 ratio of Biotin-Ahx-Ub-VS probe labelling” value was -0.512 with USP34; -0.269 with USP36; -1.04 (active) with USP38; -0.223 with USP39; -1.05 (active) with USP4.
